MsrA inhibitor = inhibitors of bovine MsrA. purified bovine MsrA, absorbance read-out. inhibition, % at 15.5 µM. hit rate 0.75% among 360,000. AID 651718; in the data active = inhibition above about 4.5%
PLC-gamma1 inh = inhibitors of human phospholipase C gamma1. AID 720700. P19174. inhibition, % at 12.2 µM. purified PLC-gamma1, fluorogenic substrate, fluorescence. hit rate 0.84% among 370,000; in the data active = inhibition above about 9.5%
MsrA act = bovine methionine sulfoxide reductase A activation | purified bovine MsrA, absorbance read-out | activation, % at 10.6 µM | hit rate 0.3% among 360,000 | AID 602163; in the data active = activation above about 7.5%
PLC-beta3 inh = inhibitors of human phospholipase C beta3 | hit rate 0.18% among 370,000 | AID 720704 | inhibition, % at 12.2 µM | Purified PLC-beta3, fluorogenic substrate, fluorescence
MsrA act confirm = confirmation of bovine methionine sulfoxide reductase A activators; shares compounds with MsrA act; purified bovine MsrA, absorbance read-out; activation, % at 10.6 µM; hit rate 12% among 1,000; AID 602270; in the data active = activation above about 4%;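 note: enzyme coupled to thioredoxin and thioredoxin reductase with NADPH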
MsrA inh confirm = bovine MsrA inhibition, confirmed; shares compounds with MsrA inhibitor; purified bovine MsrA, absorbance read-out; inhibition, % at 15.5 µM; hit rate 41% among 2,300; in the data active = inhibition above about 4.5%;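 note: coupled to thioredoxin reductase with NADPH and selenocystamine and DMSO as substrate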
PLCg1 ctr = counter-screen for PLC-beta3 inhibitors: inhibitors of human PLC-gamma1; shares compounds with PLC-gamma1 inh; purified PLC-gamma1, fluorogenic substrate, fluorescence; inhibition, % at 12.3 µM; hit rate 3.1% among 3,300; in the data active = inhibition above about 9.5%
PLCb3 confirm = human PLC-beta3 inhibition, confirmation; AID 743261; purified PLC-beta3, fluorogenic substrate fluorescence; hit rate 1% among 3,300; shares compounds with PLC-gamma1 inh; inhibition, % at 12.3 µM
Hits are given with their value; . = inactive; / = not tested or not shown. In the library only some 1.9% were active in any assay of this set; here they are far more common. Cut-off read from the data, not from the text of the source, unless noted: active = inhibition above about 11%; inactive = the rest.

SMILES | MsrA inhibitor | PLC-gamma1 inh | MsrA act | PLC-beta3 inh | MsrA inh confirm | others
O=C1NC[C@@H](CCCCN2CCN(CC3CCCCC3)C(=O)C2=O)N(Cc2ccccc2)C1=O | . | . | . | . | /
CCCN1C(=O)c2[nH]nc(-c3ccccc3)c2C1c1ccc(Br)cc1 (stereo unspecified) | . | . | / | . | /
CCOC(=O)c1sc(=S)n(-c2ccccc2Cl)c1SC | . | . | . | . | /
CCc1nc2c(OCc3ccc(Cl)cc3)cccn2c1N(C=O)Cc1ccc(OC)cc1 | . | . | . | . | /
CCCc1ccc(-c2c(C)sc(N)c2C#N)cc1 | 5.3 | . | . | . | .
COC(=O)[C@]12C[C@H](CC(=O)NCCCN3CCCC3=O)C(=O)N(Cc3ccccc3)C1=C[C@H](C1CCCC1)O[C@@H]2C | . | . | / | . | /
CC(C)OC(=O)c1ccc(N2C(=O)C3CC=CCC3C2=O)cc1 (stereo unspecified) | . | . | . | . | /
O=C1C(=O)c2cccnc2-c2ncccc21 | . | 53 | 95 | . | / | MsrA act confirm=76;PLCg1 ctr=51;PLCb3 confirm=.
CC(=O)NC(CC(=O)NC1CCCCCC1)c1ccccc1 (stereo unspecified) | . | . | . | . | /
Cc1cc(=O)oc(C)c1C(=O)NCCC(C)C | 5.5 | . | . | . | 5.0
COC(=O)C1=C(C)N(Cc2ccccc2C(F)(F)F)C(=NCc2ccc3c(c2)OCO3)NC1c1ccccc1 (stereo unspecified) | . | . | / | . | /
COc1cc(C(=O)C(=O)c2ccc(O)c(OC)c2)ccc1O | 6.4 | . | . | . | .
O=Cc1cn(-c2ccccc2)nc1-c1ccc(F)cc1 | 12 | . | . | . | 8.3
O=C(c1ccccc1)c1coc2c1C(=O)c1ccccc1C2=O | 19 | . | 8.2 | . | 26 | MsrA act confirm=16
CC(=O)N1CCN(S(=O)(=O)c2cccc(C(=O)OCC(=O)NCc3ccccc3Cl)c2)CC1 | . | . | . | . | /
Cc1c(O)ccc2c(-c3ccccc3)cc(=O)oc12 | 41 | . | . | . | 35
CCOc1cccc(/C=N\NC(=O)Cc2cccs2)c1O | / | . | / | . | /
CCOc1ccc(NC(=O)CSCc2cnn(-c3ccccc3)c2-n2cccc2)cc1 | . | 10 | 8.8 | . | / | MsrA act confirm=.;PLCg1 ctr=.;PLCb3 confirm=.
C(=C\c1ccccc1)/C=N/Nc1nc(N2CCOCC2)nc(N2CCOCC2)n1 | 7.5 | . | . | . | 6.8
CC(/C=C/C=C/c1ccccc1)=N\NC(=O)c1cccnc1 | 7.6 | . | . | . | 4.5
Cc1ccc(C=Nc2ccccc2C(N)=O)o1 | . | . | . | . | /
O=C(Nc1ccc(Br)cc1)OCCCN1CCC2(CCCCC2)C1=O | / | . | / | . | /
CCN1C(=O)N(C(C)=O)[C@@H]2C[C@H](C(=O)N3CCCC3)[C@H](C)[C@H](c3ccccc3)C[C@@H]21 | . | . | / | . | /
COc1ccc(N2CCN(C(=O)CNC(=O)Cc3ccc(Cl)cc3)CC2)cc1 | . | . | . | . | /
CCCCS(=O)(=O)N1C2=NC(C(=O)OCC)=C(C(=O)OCC)C3N(Cc4ccc(C#N)cc4)c4ccccc4[C@]23C[C@H]1C(=O)OC (stereo partly specified) | . | . | / | . | /
SMILES | MsrA inhibitor | PLC-gamma1 inh | MsrA act | PLC-beta3 inh | MsrA inh confirm | others
CC(C)(C)C(=O)/C(C#N)=C/c1cccs1 | . | . | . | . | /
CC(c1nccs1)N(C)c1nc2nonc2nc1N(C)C (stereo unspecified) | 4.9 | . | . | . | .
CC(=C/c1ccccc1)/C=N/Nc1nc(N2CCOCC2)nc(N2CCOCC2)n1 | . | . | . | . | /
COC(=O)COc1ccc2oc(=O)cc(-c3cc4ccccc4o3)c2c1 | 15 | . | . | . | 24
CN(C)c1ccc(C(=O)OCC(=O)N2CCCC2)cc1 | 5.7 | . | . | . | .
Cc1ccccc1CN1CCN(S(=O)(=O)c2cccc3nsnc23)CC1 | . | . | . | . | /
COc1ccc(/C=C(\C#N)c2n[nH]c(Cn3cncn3)n2)cc1 | 5.7 | . | . | . | 5.2
S=C(NCC1CCCCC1)OC1CCC12CCC(c1ccccc1)CC2 (stereo unspecified) | / | . | / | . | /
COc1cccc2cc(-c3csc(CCn4nc(C)cc4C)n3)c(=O)oc12 | 5.5 | . | . | . | .
Cc1ccc(C)n1-n1cnc2scc(-c3cccs3)c2c1=O | 5.5 | . | . | . | .
COc1ccc(CNC(=O)c2c(C)oc3c2C(=O)c2ccccc2C3=O)cc1 | 7.6 | . | 7.9 | . | 9.0 | MsrA act confirm=8.0
NC1=C(Cl)C(=O)c2ccc(S(N)(=O)=O)cc2C1=O | . | 16 | 24 | . | / | MsrA act confirm=14;PLCg1 ctr=19;PLCb3 confirm=.
Cn1c(N=Nc2ccccc2)nc2ccccc21 | . | . | 7.7 | 12 | / | MsrA act confirm=.;PLCg1 ctr=.;PLCb3 confirm=.

Source: PubChem BioAssay (The Scripps Research Institute Molecular Screening Center)
